Data taken from PubChem BioAssay AID743498 (The Scripps Research Institute Molecular Screening Center, 2014).
Activity calls are given as the source filed them.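 The calls were made as follows: active = IC50, the dose giving half inhibition, at or below 10 µM; inactive = IC50 above 10 µM.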

Assay: DNA CAG repeat dye-complex inhibitors – biochemical, fluorescence, 5'CAG/3'GTC DNA, powders, MedChem round 1, counter-screen for r(CAG) RNA repeat binder project, late-stage follow-up (AID 743498)
Conditions: DNA d(CAG) repeat TO-PRO-1 dye displacement
In the case of `CN(C)CCCNC(=O)/C=C/c1cn(-c2ccccc2)nc1-c1ccccc1`, the IC50 is reported as > 29.9 µM (inactive). For `CN(C)C(=O)C1CCN(C(=O)/C=C/c2cn(-c3ccccc3)nc2-c2ccccc2)CC1`, the IC50 was > 29.9 µM (inactive). In the case of `N#C/C(=C/c1cn(-c2ccccc2)nc1-c1cccnc1)C(=O)Nc1ccc(C(=O)O)cc1`, the IC50 is reported as 28.6 µM (inactive). With `O=C(/C=C/c1cn(-c2ccccc2)nc1-c1ccc2ccccc2c1)Nc1ccc(C(=O)O)cc1` the IC50 was 3.53 µM (active). With `CCN(c1ccccc1)S(=O)(=O)c1ccc(NC(=O)c2oc3ccc(F)cc3c2C)cc1` the IC50 was > 29.9 µM (inactive). In the case of `COc1ccc(-c2nn(-c3ccccc3)cc2/C=C/C(=O)Nc2ccc(C(=O)O)cc2)cc1`, the IC50 is reported as 3.83 µM (active). With `O=C(/C=C/c1cn(-c2ccccc2)nc1-c1ccccc1)N1CCN(CC(=O)N2CCCC2)CC1` the IC50 was > 29.9 µM (inactive). With `Cc1ccc(-c2nn(-c3ccccc3)cc2/C=C/C(=O)Nc2cccc(S(N)(=O)=O)c2)cc1` the IC50 was > 29.9 µM (inactive). For `Cc1c(C(=O)Nc2ccc(S(=O)(=O)Nc3ncccn3)cc2)oc2ccc(F)cc12`, the IC50 was > 29.9 µM (inactive). With `COc1ccc(NC(=O)/C=C/c2cn(-c3ccccc3)nc2-c2ccc(OC)cc2)cc1` the IC50 was > 29.9 µM (inactive). For `NS(=O)(=O)c1ccc(NC(=O)/C=C/c2cn(-c3ccccc3)nc2-c2cccc(Cl)c2)cc1`, the IC50 was > 29.9 µM (inactive). With `CCN1CCN(C(=O)/C=C/c2cn(-c3ccccc3)nc2-c2ccccc2)CC1` the IC50 was > 29.9 µM (inactive). For `COC(=O)c1ccc(NC(=O)/C=C/c2cn(CCC#N)nc2-c2ccc(F)cc2)cc1`, the IC50 was > 29.9 µM (inactive). In the case of `COc1ccc(-c2nn(-c3ccccc3)cc2/C=C/C(=O)Nc2cccc(NC(C)=O)c2)cc1OC`, the IC50 is reported as > 29.9 µM (inactive). For `O=C(/C=C/c1cn(-c2ccccc2)nc1-c1ccccc1)NCCO`, the IC50 was > 29.9 µM (inactive). In the case of `CCN(CC)C(=O)/C=C/c1cn(-c2ccccc2)nc1-c1ccccc1`, the IC50 is reported as > 29.9 µM (inactive). In the case of `NC(=O)c1cc(NC(=O)/C=C/c2cn(-c3ccccc3)nc2-c2ccc(F)cc2)c(F)cc1F`, the IC50 is reported as > 29.9 µM (inactive). For `Cc1c(C(=O)Nc2ccc(S(=O)(=O)NCCCN3CCOCC3)cc2)oc2ccc(F)cc12`, the IC50 was > 29.9 µM (inactive). For `Cc1c(C(=O)Nc2ccc(S(=O)(=O)N(C)Cc3ccccc3)cc2)oc2ccc(F)cc12`, the IC50 was > 29.9 µM (inactive). For `O=C(/C=C/c1cn(-c2ccccc2)nc1-c1ccccc1)Nc1cc(S(=O)(=O)N2CCCC2)ccc1Cl`, the IC50 was > 29.9 µM (inactive). With `CN1C(=O)/C(=C/c2cn(-c3ccccc3)nc2-c2ccccc2)c2ccccc21` the IC50 was > 29.9 µM (inactive). With `CNC(=O)Cc1ccc(NC(=O)/C=C/c2cn(-c3ccccc3)nc2-c2ccc(F)cc2)cc1` the IC50 was > 29.9 µM (inactive). For `O=C(/C=C\c1cn(-c2ccccc2)nc1-c1ccc(F)cc1)Nc1ccc(C(=O)O)cc1`, the IC50 was 4.76 µM (active). With `CN1CCC(N(C)C(=O)/C=C/c2cn(-c3ccccc3)nc2-c2ccccc2)CC1` the IC50 was > 29.9 µM (inactive). For `CC(=O)NS(=O)(=O)c1ccc(NC(=O)/C=C/c2cn(-c3ccccc3)nc2-c2ccccc2)cc1`, the IC50 was 3.6 µM (active). In the case of `CCOC(=O)N1CCC(NC(=O)/C=C/c2cn(-c3ccccc3)nc2-c2ccccc2)CC1`, the IC50 is reported as > 29.9 µM (inactive). With `N#C/C(=C/c1cn(Cc2ccccc2)nc1-c1cccnc1)C(=O)Nc1ccc(C(=O)O)cc1` the IC50 was > 29.9 µM (inactive). For `O=C(/C=C/c1cn(-c2ccccc2)nc1-c1ccccc1)NCCc1c[nH]c2ccccc12`, the IC50 was > 29.9 µM (inactive). In the case of `CS(=O)(=O)Nc1cc(NC(=O)/C=C/c2cn(-c3ccccc3)nc2-c2ccccc2)ccc1F`, the IC50 is reported as 12.2 µM (inactive). For `Cc1ccc(-c2nn(-c3ccccc3)cc2/C=C/C(=O)Nc2ccc(S(N)(=O)=O)cc2)cc1`, the IC50 was > 29.9 µM (inactive). With `O=C(/C=C/c1cn(-c2ccccc2)nc1-c1ccccc1)NCc1ccccc1` the IC50 was > 29.9 µM (inactive).
